Laboratory results published in PMC5540273 (PLoS ONE, 2017).

Tests used:
[1] = test system: PRKD1
[2] = test system: PRKD2
[3] = test system: PRKX
[4] = test system: RAF1
[5] = test system: RET
[6] = test system: RIOK2
[7] = test system: RIOK3
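Further: kd values determined as follow-up on hits from a single-replicate KINOMEscan panel screen.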

O=C(Nc1n[nH]c2cc(-c3ccsc3)ccc12)C1CC1 [SB-732932]
Kd [1]: > 10000 nM

CN1c2ccc(-c3ccc(C(N)=O)cc3)cc2-c2[nH]ncc2S1(=O)=O
Kd [2]: > 10000 nM

CNc1nc(-c2ccc3c(N)n[nH]c3c2)cc(N2C[C@@H](C(=O)Nc3ccccc3)CC[C@H]2C)n1 [GSK2298859]
Kd [3]: 65 nM

CC[C@@H]1CO[C@H](C(=O)Nc2ccccc2)CN1c1cc(-c2ccc3c(N)n[nH]c3c2)nc(NC)n1 [GSK2376236]
Kd [3]: 130 nM

Cc1ccc(NC(=O)Nc2ccc(Cl)cc2)cc1-c1ccc(C(=O)Nc2ccncc2)cc1 [GSK1398472]
Kd [4]: 350 nM

Cc1ccc(NC(=O)Nc2ccc(Cl)c(C(F)(F)F)c2)cc1-c1ccc(C(=O)Nc2ccncc2)cc1 [GSK1398470]
Kd [4]: 340 nM

Fc1ccc(-c2nn3cccc(F)c3c2-c2ccncc2)cc1 [GW475620]
Kd [5]: > 10000 nM

CNCc1ccc2nc(NC(=O)c3ccc(C(C)(C)C)cc3)cn2c1
Kd [6]: > 10000 nM

Nc1cccc(-c2ccc3c(N)n[nH]c3c2)n1 [GSK2192730]
Kd [7]: 490 nM

CC(C)c1cc(-c2ccc3c(N)n[nH]c3c2)nc(N)n1 [GSK2250882]
Kd [7]: 440 nM
